The source of these data is PubChem BioAssay AID720647 (Broad Institute, 2013).

About 1,300 (0.34%) of roughly 380,000 compounds were called active.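 Rule for the calls: active = drop in luminescence signal, shown as inhibition above about 50% in the replicate tests (limit read from the data, passing the limit was not always enough); inconclusive = probably only some replicates passing the limit; inactive = the rest.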 The sample as a whole holds a higher share of actives than the screen did.

The experiment has as its system Drosophila bursicon receptor LGR2 (rickets). Briefly: inhibitors of bursicon-induced LGR2 CRE-luciferase signal, primary screen, cell-based, HEK293, CRE-luciferase reporter, bursicon stimulation (AID 720647).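 Note: agonist challenge used bursicon conditioned medium at about half maximal strength.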 The settings on record: bursicon-stimulated, 4 h, at 9.99 µM, active compounds read high.
As for `Cc1noc(C)c1NC(=O)Nc1ccc2c(c1)C(=O)N([C@@H](C)CO)C[C@@H](C)[C@H](CN(C)C(=O)NC(C)C)O2`, the inhibition – broadly, the relative decrease from the control value, in per cent – was 9.15% (inactive).

Consider `O=C(Nc1ccccc1Cl)/C(Cl)=C(\Cl)S(=O)c1ccccc1` (configuration not stated), for which the inhibition was 98.9% (active).

As for `COc1ccc(OC)c(CNC(=O)CCc2nc(-c3cccs3)no2)c1`, the inhibition was 2.08% (inactive).

Take `C[C@@H]1CN([C@@H](C)CO)S(=O)(=O)c2ccc(-c3ccc(C#N)cc3)cc2O[C@H]1CN(C)Cc1ccccn1`: the inhibition was 12.2% (inactive).

On to `COC(=O)c1cc(NC2c3ccccc3C(=O)N2c2ccc(Cl)cn2)cc(C(=O)OC)c1` (configuration not stated), for which the inhibition was -4.93% (inactive).

Turning to `Cc1ccc2nc(-c3ccc(Br)cc3)cn2c1`, the inhibition was 96.2% (active).

`CCCNC(=O)N1[C@H](C#N)[C@@H](c2ccccc2C2=CCCCC2)[C@@H]1CO`: the inhibition is 8.2% (inactive).

On to `CCOC(=O)C1=C(c2ccc(OC)cc2)C(=O)c2ccccc2C1=O`, for which the inhibition is 99.6% (active).

In the case of `Cn1cnc(C(F)(F)F)c1-c1ccc([N+](=O)[O-])cc1`, the inhibition is -7.43% (inactive).

Consider `Cc1ccc(-c2cnc3c(c2)C(=O)N([C@H](C)CO)C[C@H](C)[C@@H](CN(C)S(C)(=O)=O)O3)cc1`, for which the inhibition is 14.4% (inactive).

Take `C[C@H]1CN([C@@H](C)CO)C(=O)CCCn2nncc2CO[C@@H]1CN(C)S(=O)(=O)c1ccccc1C#N`: the inhibition was -2.41% (inactive).

As for `C[C@H]1CN([C@@H](C)CO)C(=O)c2cc(NC(=O)C3CCCCC3)ccc2O[C@H]1CN(C)C(=O)Nc1ccccc1`, the inhibition was 2.55% (inactive).

In the case of `O=C(C[C@H]1CC[C@H]2[C@@H](COC[C@@H](O)CN2Cc2ccccc2)O1)N[C@@H]1CCN(Cc2ccccc2)C1`, the inhibition is 1.95% (inactive).

As for `CCc1sc(N2[C@@H](C#N)[C@@H](c3ccccc3-c3ccccc3)[C@@H]2CO)nc1C`, the inhibition is 0.259% (inactive).

As to `COCC(=O)N1[C@H](CNC(=O)c2ccccn2)[C@H](c2ccccc2)[C@@H]1CO`, the inhibition is 0.589% (inactive).

`C[C@@H]1CCCCO[C@H](CN(C)CC2CC2)[C@@H](C)CN([C@H](C)CO)C(=O)c2cc(NC(=O)Cc3ccccc3)ccc2O1`: the inhibition is 2.52% (inactive).

As to `Clc1ccc(-c2cc(-c3ccccn3)on2)c(Cl)c1`, the inhibition is 80% (active).

Turning to `CCOc1ccc(N/C=C/C(=O)c2ccccc2)cc1`, the inhibition was 70.1% (active).

For the compound `O=C(C[C@H]1C=C[C@H](NC(=O)CC2CC2)[C@@H](CO)O1)NCc1ccccc1`, the inhibition was -1.04% (inactive).

As to `CC(=O)Nc1ccc(-c2csc(NC(=O)Nc3ccccc3)n2)cc1`, the inhibition is 94.1% (active).

With `Cc1noc(C)c1NC(=O)Nc1ccc2c(c1)CC(=O)N([C@H](C)CO)C[C@@H](C)[C@@H](CN(C)S(=O)(=O)c1ccc(Cl)cc1)O2`, the inhibition is 4.84% (inactive).

Consider `COc1ccc(S(=O)(=O)N(C)C[C@@H]2OCCCC[C@@H](C)Oc3ccc(N(C)C)cc3C(=O)N([C@@H](C)CO)C[C@@H]2C)cc1`, for which the inhibition is -3.31% (inactive).

In the case of `O=S(=O)(Nc1ccc(O)c2ccccc12)c1ccc(OC(F)(F)F)cc1`, the inhibition is 58.8% (active).

As for `CS(=O)(=O)N1[C@@H](C#N)[C@H](c2ccc(C#CC3CCCCC3)cc2)[C@@H]1CO`, the inhibition was -5.08% (inactive).

In the case of `COC(=O)N(C)C[C@H]1OCc2ccccc2-c2ccccc2C(=O)N([C@@H](C)CO)C[C@H]1C`, the inhibition is 2.52% (inactive).

Take `Cc1nc(N2[C@H](CO)[C@H](c3ccccc3)[C@H]2CNCC2CCCCC2)sc1C`: the inhibition is -6.28% (inactive).

As for `COc1cccc(/C=N/Nc2cc(C)nc(-c3ccccc3O)n2)c1O`, the inhibition was 90.5% (active).

On to `Cc1noc(C)c1NC(=O)Nc1ccc2c(c1)C(=O)N([C@@H](C)CO)C[C@@H](C)[C@H](CN(C)Cc1ccc(C(F)(F)F)cc1)O2`, for which the inhibition was -7.29% (inactive).

Consider `N#C[C@H]1[C@H](c2ccc(C#Cc3ccc(F)cc3)cc2)[C@@H](CO)N1C(=O)C1CCCC1`, for which the inhibition was 16.6% (inactive).

Turning to `COc1ccc2c3c(n(C)c2c1)[C@H](CO)N(C(=O)CC1CC1)CC31CCN(Cc2nccs2)CC1`, the inhibition is 4.96% (inactive).

Regarding `COc1ccccc1C#Cc1ccc([C@H]2[C@@H](C#N)N(C(=O)C3CCCCC3)[C@@H]2CO)cc1`, the inhibition was 18.3% (inactive).

As for `COc1cccc(CNC(=O)C[C@@H]2CC[C@@H]3[C@H](COc4ccc(NC(C)=O)cc4C(=O)N3C)O2)c1`, the inhibition was 18.5% (inactive).

Turning to `O=C(O)c1ccc(N/N=C/c2ccc3ncccc3c2)cc1`, the inhibition is 88.1% (active).

Take `CCCNC(=O)C[C@@H]1CC[C@H]2[C@H](COc3ccc(NC(=O)c4ccc(Cl)cc4)cc3C(=O)N2C)O1`: the inhibition is -13.7% (inactive).

Consider `Cc1ccc(-c2cn3cc(C)ccc3n2)cc1`, for which the inhibition was 102% (active).

`CC(C)C(=O)NC(NC(=S)NC1CCS(=O)(=O)C1)C(Cl)(Cl)Cl` (configuration not stated): the inhibition is -0.282% (inactive).

As for `CO[C@@H]1CN(C)C(=O)c2ccc(NC(C)=O)cc2OC[C@@H](C)N(CC2CC2)C[C@H]1C`, the inhibition is -1.72% (inactive).

As for `CCC(=O)N1CCC2(CC1)CN(S(C)(=O)=O)[C@@H](CO)c1c2c2ccc(OC)cc2n1C`, the inhibition was -17.4% (inactive).

Consider `c1c2c(cc3sc(N4CCCCC4)nc13)OCCO2`, for which the inhibition is 85.3% (active).

Turning to `C/C(=N/OC(=O)c1cccc(C(F)(F)F)c1)c1cnccn1`, the inhibition was 16.7% (inactive).

As for `O=C(NCc1ccc2c(c1)OCO2)c1sccc1Br`, the inhibition was -10.3% (inactive).

`COCC(=O)Nc1ccc2c(c1)[C@H]1C[C@@H](CC(=O)NCc3ccccc3F)O[C@H](CO)[C@H]1O2`: the inhibition is -12.4% (inactive).

With `COc1cccc(C2SCC(=O)N2c2cccc(C)c2)c1OC` (configuration not stated), the inhibition is 7.83% (inactive).

In the case of `O=C(Nc1ccc2c(c1)[C@H]1C[C@@H](CC(=O)N3CCc4ccccc4C3)O[C@H](CO)[C@H]1O2)Nc1ccccc1F`, the inhibition is 12.8% (inactive).

With `O=C(O)c1cccc(NC(=S)N/N=C/c2c[nH]c3ccccc23)c1`, the inhibition was 75.5% (active).

On to `O=S(=O)(Cc1noc(-c2ccc(OC(F)(F)F)cc2)n1)c1ccc(F)cc1`, for which the inhibition was -18.2% (inactive).

As for `CC(C)NC(=O)N(C)C[C@@H]1OCCCC[C@@H](C)Oc2ccc(NC(=O)CCCN(C)C)cc2C(=O)N([C@@H](C)CO)C[C@@H]1C`, the inhibition was 0.91% (inactive).

On to `C[C@H]1CN([C@@H](C)CO)C(=O)c2cc(C3=CCCCC3)cnc2O[C@@H]1CN(C)C(=O)c1ccc(F)cc1`, for which the inhibition is 2.17% (inactive).

With `Cc1noc(C)c1S(=O)(=O)N(C)C[C@@H]1OCCCC[C@@H](C)Oc2ccc(NC(=O)c3ccccc3)cc2C(=O)N([C@@H](C)CO)C[C@@H]1C`, the inhibition is 12.5% (inactive).

Consider `COc1ccc2c3c(n(C)c2c1)[C@@H](CO)N(C(=O)Nc1ccc(F)cc1)CC31CN(C(=O)NC(C)C)C1`, for which the inhibition is -1.12% (inactive).

With `COc1ccc(-c2ccccc2[C@H]2[C@@H](CO)N(C(=O)C3CCC3)[C@H]2C#N)cc1`, the inhibition is 3.46% (inactive).

Consider `CCN1[C@@H]2Cn3c(ccc(-c4cccc(OC)c4)c3=O)[C@H]1[C@@H](C(=O)N(C)C)[C@@H]2CO`, for which the inhibition was -2.29% (inactive).

In the case of `CC(=O)Nc1cccc(C(=O)OCC(=O)c2ccc3c(c2)OCO3)c1`, the inhibition is 63.3% (active).

Regarding `COc1ccc2c3c([nH]c2c1)[C@@H](CO)N(C)CC31CCN(S(=O)(=O)c2ccc(C)cc2)CC1`, the inhibition is 0.296% (inactive).

`CN1C(=O)c2cc(NC(=O)C3CC3)ccc2OC[C@H]2O[C@H](CC(=O)O)CC[C@H]21`: the inhibition is -1.87% (inactive).

Turning to `C=CCN1CCN(C(=O)CCCc2ccccc2)CC1`, the inhibition was 66.7% (active).

As for `Cc1ccc(C(=O)O/N=C(\N)c2ccccn2)cc1Cl`, the inhibition is 88.8% (active).

In the case of `O=C1COc2ccc(C(=O)COC(=O)c3ccccc3Cl)cc2N1`, the inhibition is -31.2% (inactive).

For the compound `CC12CCC(=O)C=C1CCC1C2C(O)CC2(C)C1CCC2(O)C(O)CO` (configuration not stated), the inhibition is -20.1% (inactive).

As to `C[C@@H]1CN([C@@H](C)CO)C(=O)c2cc(-c3ccc(F)cc3)cnc2O[C@H]1CN(C)C(=O)c1ccncc1`, the inhibition is 1.63% (inactive).

As to `N#C[C@@H]1[C@H](c2ccc(C#Cc3cccc(F)c3)cc2)[C@@H](CO)N1C(=O)C1CCCC1`, the inhibition was 82.4% (active).

In the case of `C[C@@H]1CN([C@H](C)CO)C(=O)c2cc(-c3ccccc3)cnc2O[C@H]1CN(C)C(=O)NC1CCCC1`, the inhibition was 9.83% (inactive).

Regarding `CCCC(=O)Nc1ccc2c(c1)C(=O)N(C)C[C@H](OC)[C@H](C)CN(C(=O)c1ccccn1)[C@H](C)CO2`, the inhibition was 14% (inactive).

With `N#C[C@@H]1[C@@H](c2ccc(C3=CCCCC3)cc2)[C@@H](CO)N1C(=O)c1cccc(F)c1`, the inhibition was 7.91% (inactive).

On to `C[C@@H]1CN([C@@H](C)CO)C(=O)c2cc(NS(=O)(=O)c3ccccc3)ccc2O[C@H]1CN(C)CC1CCCCC1`, for which the inhibition is -4.25% (inactive).

As for `COc1cccc(CNCc2ccc3c(c2)OCO3)c1`, the inhibition is -10.4% (inactive).

As for `CCS(=O)(=O)N1CC2(C1)CN(S(=O)(=O)c1ccccc1)[C@H](CO)c1c2c2ccc(OC)cc2n1C`, the inhibition was -11.1% (inactive).

On to `COc1ccc2c3c(n(C)c2c1)[C@@H](CO)N(C(=O)c1ccccn1)CC31CN(C)C1`, for which the inhibition was 2.95% (inactive).

Turning to `C[C@@H]1CN([C@@H](C)CO)C(=O)c2cc(NC(=O)Cc3ccccc3)ccc2O[C@H]1CN(C)CC1CC1`, the inhibition is -1.21% (inactive).

In the case of `COc1ccc(-c2nc(-c3ccccc3)no2)c(OC)c1`, the inhibition is 91.2% (active).

Consider `Cc1ccc(S(=O)(=O)Nc2ccc3c(c2)C(=O)N([C@H](C)CO)C[C@H](C)[C@H](CN(C)S(=O)(=O)c2ccc(F)cc2)O3)cc1`, for which the inhibition is 2.4% (inactive).

In the case of `CCS(=O)(=O)N1CC2(CN(Cc3ccccc3)[C@@H](CO)c3c2c2ccc(OC)cc2n3C)C1`, the inhibition is -9.3% (inactive).

Turning to `CCC(=O)N1CC[C@H]2[C@@H]1c1cc(-c3ccc(C#N)cc3)ccc1N(C)[C@H]2CO`, the inhibition is -10.9% (inactive).

`C[C@H]1CN([C@@H](C)CO)C(=O)c2ccccc2-c2ccccc2CO[C@H]1CN(C)S(=O)(=O)c1cccc(C#N)c1`: the inhibition was -1.55% (inactive).

`NCCCCCC(=O)N/N=C/c1ccc2nccnc2c1`: the inhibition was -0.608% (inactive).

On to `COc1ccc(NC(=O)Nc2ccc3c(c2)[C@@H]2C[C@@H](CC(=O)NCc4ccncc4)O[C@@H](CO)[C@@H]2O3)cc1`, for which the inhibition is 6.93% (inactive).

As to `O=C(Nc1ccccc1F)N1CC(=O)N2[C@H](C1)[C@H](c1ccc(C#Cc3ccc(F)cc3)cc1)[C@@H]2CO`, the inhibition is 5.08% (inactive).

As for `N#C[C@@H]1[C@@H](c2ccc(C#Cc3cccc(F)c3)cc2)[C@H](CO)N1C(=O)C1CCOCC1`, the inhibition was -34.2% (inactive).

Turning to `CN(C)CCNC(=O)c1ccc(Cl)c2cc3ccccc3nc12`, the inhibition was 86.6% (active).

Take `COC(=O)C[C@H]1CC[C@H](NC(=O)Nc2ccc(C(F)(F)F)cc2)[C@H](CO)O1`: the inhibition was -0.777% (inactive).

For the compound `COc1ccc(CC(=O)NCc2nnc(SCC(=O)Nc3ncc(C)s3)n2C)cc1`, the inhibition is 8.94% (inactive).

For the compound `Cc1cc(C(=O)COC(=O)C2CC2)c(C)n1-c1ccc(F)cc1`, the inhibition was 81.6% (active).
